± gives the standard deviation.
Each molecule was assayed on Jurkat (assay: mean cell size (FSC-A) relative to DMSO control (fraction of control); higher = larger cells). Details: 48 h.
In short: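 Jurkat cells seeded at 600 cells/µl were incubated 1 h, then exposed for 48h to the Enzo Screen-Well FDA Approved Drug Library v2.0 at 25µM in 0.9% (v/v) final DMSO. Drugs that cut counts below 20% of controls were diluted 10-fold and retested, down to 25nM. Cell count and mean cell size (forward scatter area) were read on an Accuri C6 flow cytometer, relative to solvent-only controls. Plates held 6-12 controls; values are means of 3 biological replicates.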

Compound	mean cell size
O=C1CCc2ccc(OCCCCN3CCN(c4cccc(Cl)c4Cl)CC3)cc2N1 [Aripiprazole] (concentration: 25 µM)	1.02 ± 0.037
CC1(C)O[C@@H]2C[C@H]3[C@@H]4CCC5=CC(=O)C=C[C@]5(C)[C@@]4(F)[C@@H](O)C[C@]3(C)[C@]2(C(=O)CO)O1 [Triamcinolone Acetonide] (concentration: 25 µM)	0.997 ± 0.039
Cc1[nH]c(=O)c(C#N)cc1-c1ccncc1 [Milrinone] (concentration: 25 µM)	0.919 ± 0.051
CC1=C(C/C=C(\C)CCC[C@H](C)CCC[C@H](C)CCCC(C)C)C(=O)c2ccccc2C1=O [Phytonadione] (concentration: 25 µM)	0.986 ± 0.024
CC(=O)OC(C)C[N+](C)(C)C (configuration not stated) [Methacholine Chloride] (concentration: 25 µM)	1.05 ± 0.022
CCNC(=O)CCC/C=C\C[C@@H]1[C@@H](/C=C/[C@@H](O)CCc2ccccc2)[C@H](O)C[C@@H]1O [Bimatoprost] (concentration: 25 µM)	0.87 ± 0.025
CCCCCCCCCC(=O)N[C@@H](Cc1c[nH]c2ccccc12)C(=O)N[C@H](CC(N)=O)C(=O)N[C@@H](CC(=O)O)C(=O)N[C@@H]1C(=O)NCC(=O)N[C@@H](CCCN)C(=O)N[C@@H](CC(=O)O)C(=O)N[C@H](C)C(=O)N[C@@H](CC(=O)O)C(=O)NCC(=O)N[C@H](CO)C(=O)N[C@@H]([C@H](C)CC(=O)O)C(=O)N[C@@H](CC(=O)c2ccccc2N)C(=O)O[C@@H]1C [Daptomycin] (concentration: 25 µM)	0.975 ± 0.025
